# A selection: hits, their analogues and other compounds. The true share with any hit is near 1.6%.
# Imprint erasure – induces erasure of genomic imprints in mouse ES cells; mouse ES Peg3-LacZ reporter, beta-gal luminescence, 40 h; Potency, µM (series often up to 60.7 µM), inactives show at the top dose activity change, positive = activation, actives largely listed as activators; hit rate 0.02% among 110,000; AID 1948
#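 Imprint erasure is scored as LacZ activity from the silenced maternal Peg3 allele in feeder-free female ES cells cultured 40 h with LIF. Luminescence is normalized to in-plate negative controls and fitted to the Hill equation.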
# p53ts 32C tox – p53ts cell cytotoxicity, permissive temperature; Potency, µM (doses to about 46.1 µM), for inactives: at the highest dose activity change, negative = cytotoxicity, actives largely listed as cytotoxic; hit rate 0.93% among 130,000; AID 924; H1299-p53A138V at 32C, ATP luminescence viability, 24 h;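 also: 0% = DMSO and -100% = full killing by reference compound; nearly all actives have a fitted effect of over 55% in size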
#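 ATP-content luminescence (ATPlite) read-out after 24 h compound exposure at 32C in H1299-p53A138V cells (600/well). Tested up to 46 uM. Normalized to DMSO (0%) and 100 uM tamoxifen (100% killing); Hill-fit AC50.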
# p53ts 39C kill – p53ts cell cytotoxicity, nonpermissive temperature. H1299-p53A138V viability at 39C, ATP luminescence, 24 h. Potency, µM (highest dose often 46.1 µM), inactives show at the highest dose activity change, negative = cell killing, actives largely listed as cytotoxic. hit rate 1.5% among 130,000. AID 902; also: % is scaled to controls: 0 for no effect and ±100 for the full control effect; nearly all actives have a fitted effect of over 55% in size
# * hit, by the source's call; u = inconclusive; x = no result shown; [ ] = dose if it differs, or a comment. Calls follow the shape of the dose curve; as a rule, active = well fitted curve in the direction sought with a large enough effect; inconclusive = small, poorly fitted or top-dose-only effect, or another doubt; inactive = no such curve, though single readings can be large; an effect the other way counts as inactive or inconclusive. Potency is read from the fitted curve at half-maximal effect.
SMILES,Imprint erasure,p53ts 32C tox,p53ts 39C kill
CCCn1nnnc1SCC(=O)NCc1cccs1,3%,-1%,-10%
Cc1ccccc1Cn1c(CN2CCc3ccccc3C2)nc2c1c(=O)n(C)c(=O)n2C,-18%,8%,14%
COc1cccc(-n2c(=O)c3sc4ccccc4c3n(CC(=O)Nc3ccccc3C)c2=O)c1,-8%[10.9 µM],-12%,1%
O=C(NCCCN1CCN(c2ccccc2F)CC1)c1cc2c(s1)-c1ccccc1OC2,-11%[10.9 µM],u,13µM*
COc1ccccc1-c1nccc(NCc2cccc(C)c2)n1,-22%,-7%,-17%
Cc1cccc(Cn2c(N(C)Cc3ccccc3)nc3c2c(=O)[nH]c(=O)n3C)c1,-46%,6.3µM*,5µM*
O=C(N=c1nc2ccccn2s1)c1ccccc1,-67%,2µM*,u
Cc1ccc(NC(CNS(=O)(=O)c2ccc(Cl)cc2)c2ccccc2)cc1 (configuration not stated),-5%[10.9 µM],u,u
Cc1cccc(C)c1OCCn1c(CCNC(=O)C2CCCCC2)nc2ccccc21,-6%[10.9 µM],17%,u
CCOc1ccccc1NC(=O)Nc1ccc2nc(N3CCN(C)CC3)cc(C)c2c1,-8%[10.9 µM],u,10µM*
Cc1c(-c2nc(-c3ccc4c(c3)[nH]c(=O)n4C)no2)cccc1[N+](=O)[O-],-6%[10.9 µM],4%,-20%
O=C(NC1CCCCC1)c1ccc2c(c1)N(Cc1cccc(Cl)c1)C(=O)c1ccccc1S2=O (configuration not stated),-15%[10.9 µM],-13%,28%
CCCC(=O)Nc1nc2ccc(OCC)cc2s1,-30%,-24%,-15%
CCn1c2ccccc2c2nnc(NCCCO)nc21,-16%[10.9 µM],-1%[9.22 µM],2%[9.22 µM]
CN(Cc1ccccc1)c1nc2c(c(=O)[nH]c(=O)n2C)n1C,-1%,-2%,9%
COc1ccc2nc3sc(C(=O)Nc4cc(Cl)c(OC)cc4OC)cc3cc2c1,-5%[10.9 µM],u,6.3µM*
CCC(Sc1nnc2c(n1)[nH]c1ccccc12)C(=O)Nc1nnc(C(C)C)s1 (configuration not stated),23%[10.9 µM],u,10µM*
O=C(NCCCN1CCN(c2ccccc2F)CC1)c1ccc2nc(CCc3ccccc3)oc2c1,-22%[10.9 µM],-2%,u
COc1ccc2c(c1)CCC1C2CC[C@]2(C)[C@H](NCCCCCCN3C(=O)C=CC3=O)CC[C@@H]12 (some centres not stated),x,-7%,14%
CCN(CC)S(=O)(=O)c1nnc(NC(=O)COc2ccc(Cl)cc2)s1,17%[10.9 µM],u,16µM*
Cn1cnc([N+](=O)[O-])c1SCC(=O)O,-8%[10.9 µM],0%[9.22 µM],5%[9.22 µM]
Cc1cccc(-c2nc(SCCCOc3ccc(Cl)c(C)c3)n3[nH]c(=O)cc3n2)c1,-4%[10.9 µM],-5%,6%
CC(Nc1oc(-c2ccc(COc3ccccc3)o2)nc1C#N)c1ccccc1 (configuration not stated),-13%[10.9 µM],-1%,-14%
Cc1cccc(C(=O)Nc2ccc3oc(-c4ccncc4)nc3c2)c1,-9%[10.9 µM],-7%,-18%
COC(=O)c1ccc(NC(=O)CC2C(=O)N(c3cccc(OC)c3)C(=O)N2Cc2ccco2)cc1 (configuration not stated),-8%[10.9 µM],1%,-22%
SMILES,Imprint erasure,p53ts 32C tox,p53ts 39C kill
COC(=O)c1ccc(Cn2c(SCc3cccc(C)c3)nc3ccncc32)cc1,-10%[10.9 µM],25µM*,u
O=C(Nc1ccc(-c2nc3cc(Cl)ccc3o2)cc1)C1CCCO1 (configuration not stated),x,4%,8%
Cc1ccc(-n2ncc3c(NCCCN(C)C)ncnc32)cc1Cl,-4%[10.9 µM],26%,16µM*
O=C(CSc1nnc(NC(=O)NC2CCCCC2)s1)Nc1ccccc1F,7%[10.9 µM],10µM*,10µM*
Cc1ccc(/C=C/c2nc3ccccc3n2S(=O)(=O)c2cccc(Cl)c2)cc1,-84%[10.9 µM],3.2µM*,3.2µM*
CC(=O)c1cnc2c(-c3ccc(Cl)cc3)c(C)nn2c1C,x,-17%,6%
COc1ccc(-c2n[nH]c(C)c2-c2ccc(Cl)cc2)c(O)c1OC,-23%,13µM*,u
O=C1CCC(c2ccccc2)=NN1c1nc2ccccc2s1,12%[10.9 µM],-5%[9.22 µM],7%[9.22 µM]
COc1cccc(NC(=O)c2oc3ccccc3c2NC(=O)c2cc3ccccc3o2)c1,-13%[10.9 µM],-12%,u
CN(C)c1ccc(/C=C/c2noc(-c3ccccc3O)n2)cc1,-80%[10.9 µM],-21%,-3%
CC(C)(C)c1ccc(C(=O)Nc2onc3c2CCCC3)cc1,-12%[10.9 µM],13µM*,13µM*
